Only some compounds are listed: those with a hit (about 2.8% of all), similar ones and a draw of the others.
PP1 inh: PP1-alpha phosphatase inhibitors, primary screen, counter-screen for PP5 inhibitor project, biochemical, fluorescence, OMFP substrate, single point. Serine/threonine-protein phosphatase PP1-alpha catalytic subunit (Homo sapiens), P62136. purified PP1alpha. inhibition, % at 6.7 µM. hit rate 0.9% among 320,000. AID 2235, 2010;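 active = inhibition above the mean inhibition of all tested compounds plus 3 SD, computed separately for each screening campaign, cut at about 15% in these data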
IDE cell inh: human IDE inhibitors in live cells, primary screen, fluorescence polarization, HEK cells, FAbetaB substrate. inhibition, % at 5.59 µM. AID 434962, 2010. hit rate 0.41% among 320,000. FAbetaB cleavage. Insulin-degrading enzyme (Homo sapiens), P14735;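 active = percent inhibition above the average of all tested compounds plus 3 SD, set per screening campaign, cut at about 16% in these data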;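 also: IDE supplied by intact live HEK cells; FP after avidin binding of uncleaved biotin substrate so inhibition keeps polarization high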
Target sequence (P14735 whole entry, looked up): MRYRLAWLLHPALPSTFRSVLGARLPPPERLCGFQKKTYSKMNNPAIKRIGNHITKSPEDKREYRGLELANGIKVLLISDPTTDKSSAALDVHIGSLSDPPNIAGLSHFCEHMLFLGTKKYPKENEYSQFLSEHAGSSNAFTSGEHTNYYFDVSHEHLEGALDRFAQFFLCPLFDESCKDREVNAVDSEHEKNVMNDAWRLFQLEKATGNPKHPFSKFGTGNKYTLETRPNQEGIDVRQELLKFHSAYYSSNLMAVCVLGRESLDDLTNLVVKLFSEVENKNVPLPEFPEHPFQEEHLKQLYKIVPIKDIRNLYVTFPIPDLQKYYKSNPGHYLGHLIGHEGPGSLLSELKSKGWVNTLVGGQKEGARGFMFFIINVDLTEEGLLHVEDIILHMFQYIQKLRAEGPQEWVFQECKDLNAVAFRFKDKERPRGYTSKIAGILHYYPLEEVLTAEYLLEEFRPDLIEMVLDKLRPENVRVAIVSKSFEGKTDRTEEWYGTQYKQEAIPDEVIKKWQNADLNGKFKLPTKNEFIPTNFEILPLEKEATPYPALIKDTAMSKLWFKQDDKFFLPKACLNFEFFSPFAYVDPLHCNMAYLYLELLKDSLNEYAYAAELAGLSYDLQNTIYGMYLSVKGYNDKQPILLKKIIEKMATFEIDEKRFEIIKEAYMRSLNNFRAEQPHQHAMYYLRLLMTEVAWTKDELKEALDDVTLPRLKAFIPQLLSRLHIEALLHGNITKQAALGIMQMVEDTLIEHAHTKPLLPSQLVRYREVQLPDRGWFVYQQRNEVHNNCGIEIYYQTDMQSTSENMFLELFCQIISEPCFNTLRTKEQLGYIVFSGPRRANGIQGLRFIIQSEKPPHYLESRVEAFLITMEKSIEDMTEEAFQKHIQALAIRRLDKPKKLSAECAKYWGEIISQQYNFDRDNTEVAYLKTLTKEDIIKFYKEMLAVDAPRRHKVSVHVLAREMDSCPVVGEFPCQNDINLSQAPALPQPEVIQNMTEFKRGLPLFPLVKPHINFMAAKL
IDE act: human IDE activators in live cells, primary screen, fluorescence polarization, HEK cells, FAbeta-B substrate | Insulin-degrading enzyme (Homo sapiens), P14735 | FAbeta-B cleavage; 0% vehicle, 100% cell-free pure enzyme wells | activation, % at 5.96 µM | hit rate 0.073% among 340,000;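 active = activation above the mean of all tested compounds plus 3 SD, set per screening campaign, cut at about 17% in these data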
SKKanGAS inh: S. pyogenes SKKanGAS growth inhibitors in kanamycin, primary screen, streptokinase expression inhibitor project, SKKanGAS strain, BacTiter-Glo luminescence; inhibition, % at 7.5 µM; 6 h; hit rate 1.3% among 300,000; AID 1662, 2009;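 active = mean replicate score, as percent of positive control median, at least 50; inconclusive = mean below 50 but one replicate at or above 50; inactive = mean and every replicate below 50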;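 also: strain carries kanamycin resistance gene driven by streptokinase promoter and grows in 40 µg/ml kanamycin; loss of luminescence reflects streptokinase promoter inhibition or plain growth inhibition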
Exocytosis inh: LAMP-1 surface exposure blockers, TALL-104 cells – cell-based, flow cytometry, MLPCN library, primary screen | inhibition, % at 10 µM | hit rate 0.66% among 360,000 | TALL-104 LAMP-1 surface exposure; cells stimulated with thapsigargin and PMA | AID 651702, 2012;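 active = inhibition above about 55%, limit read from the data; inconclusive = no clear call, values can overlap the other calls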
PP5 primary: PP5 phosphatase inhibitors, primary screen, biochemical, fluorescence; Serine/threonine-protein phosphatase 5 (Homo sapiens), P53041; purified PP5c, OMFP substrate fluorescence; inhibition, % at 6.7 µM; hit rate 0.18% among 320,000;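 active = inhibition above the campaign's mean inhibition across all tested compounds plus 3 SD, cut at about 9.5% in these data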
IDE inh confirm: human IDE inhibitors in live cells, confirmation, fluorescence polarization, HEK cells, FAbetaB substrate | shares compounds with IDE cell inh | FAbetaB cleavage | inhibition, % at 5.59 µM | hit rate 51% among 1,200;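 active = mean inhibition across triplicate wells above the cutoff set by the earlier primary insulin-degrading enzyme screen, cut at about 16% in these data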
HEK293 tox: cytotoxicity in HEK cells, cytotoxicity control for IDE inhibitor project, cell-based, luminescence. inhibition, % at 5.59 µM. AID 449730, 2010. HEK293 cytotoxicity, ATP luminescence. hit rate 28% among 1,200. shares compounds with IDE cell inh; in the data active = inhibition above about 22%
Of the large screens only hits and unclear results are named; the others gave an inactive call (follow-up assays come after a bar, where shown).

O=C(O)c1ccc2c(c1)C1C=CCC1C(c1cc3c(cc1Br)OCO3)N2 (stereo not given)	none
Cc1cccc(C(=O)Nc2ccnc(-c3cccnc3)n2)c1	IDE cell inh 43.6 | IDE inh confirm 31.2 | HEK293 tox inactive
CCc1ccc(C(=O)/C=C2\Sc3ccccc3NC2=O)cc1	IDE cell inh 18 | IDE inh confirm inactive | HEK293 tox inactive
Cc1cccc(NC(=O)CSc2nc3ccc(NC(=O)CSc4nnnn4-c4ccccc4)cc3s2)c1C	none (no result: IDE act, SKKanGAS inh, Exocytosis inh)
COc1cc(/C=C2/CC/C(=C/c3ccc(O)c(OC)c3)C2=O)ccc1O	IDE cell inh 24.2, SKKanGAS inh inconclusive, Exocytosis inh 85.9 | IDE inh confirm 35.5 | HEK293 tox 31.9
N#C/C(=C\c1ccc(O)c(O)c1)C(=O)Nc1ccccc1	IDE cell inh 26 (no result: SKKanGAS inh) | IDE inh confirm 50 | HEK293 tox inactive
COc1cc(/C=C2\SC(=S)N(C(C(=O)O)c3ccccc3)C2=O)ccc1O (stereo not given)	IDE cell inh 64 | IDE inh confirm 174 | HEK293 tox inactive
CCOc1cc2c(C#N)c(N(CC)CC)nc(N)c2c(N)n1	none
CC1=CC(C)(C)Nc2ccc(OC(=O)CN3C(=O)c4cccc5cccc(c45)C3=O)cc21	none
COc1ccccc1/C=N/NC(=O)c1cc2c(OC)c(OC)ccc2[nH]1	none (no result: PP1 inh, IDE cell inh, PP5 primary)
NC(=O)CSc1ncc(-c2ccc([N+](=O)[O-])cc2)[nH]1	none
Cc1cccc(-n2c(O)c(C=Nc3ccccc3-c3n[nH]c(=S)[nH]c3=O)c3ccccc3c2=O)n1	IDE cell inh 21.5 | IDE inh confirm 16.8 | HEK293 tox inactive
CC(=O)c1cc2c(C)c(C(=O)c3ccccc3)oc2cc1O	IDE cell inh 35.5 | IDE inh confirm 87.1 | HEK293 tox inactive
O=C(CN1CCN(S(=O)(=O)c2ccc(Br)cc2)CC1)N/N=C/c1ccccc1C(=O)O	none
Cc1ccn2c(NC(=O)c3ccccc3)c(-c3ccccc3)nc2c1	none
O=C(Nc1ccc(F)c(Cl)c1)N1CCCC1	none
Cc1csc2nc(CSc3nncn3-c3ccccc3)c(Br)n12	none
O=C(NC1CC1)C1Nc2ccc(OC(F)(F)F)cc2C2C=CCC12 (stereo not given)	none
CCC(=O)N(c1ccc(C(=O)O)cc1)c1nc(-c2ccc(OC)cc2)c(C)s1	none
O=C(N/N=C/c1ccc(O)cc1O)c1ccc(CN2C(=O)c3cccc4cccc2c34)cc1	IDE cell inh 26 | IDE inh confirm inactive | HEK293 tox 98
COc1cc(/C=C2\C(=O)N(C)C(=S)N2C)ccc1O	IDE cell inh 19.0 | IDE inh confirm 31.0 | HEK293 tox inactive
CCCC(=O)NC(c1ccccc1OC)c1ccc2cccnc2c1O (stereo not given)	none
Nc1ccccc1Sc1nc2ccccc2[nH]1	IDE cell inh 16, SKKanGAS inh 61, Exocytosis inh 61 | IDE inh confirm inactive | HEK293 tox inactive
Cc1ccc(S(=O)(=O)N2CCC(=O)N(C(COCc3cccc(Cl)c3)Cc3ccccc3)CC2)cc1 (stereo not given)	none
COc1ccc(C)cc1NC(=O)c1cc(S(=O)(=O)N2CCCCC2)ccc1N1CCOCC1	none (no result: SKKanGAS inh)
CC(=O)Nc1ccc(S(=O)(=O)N2CCN(Cc3csc(C)n3)CC2)cc1	none
Cc1ccc(Nc2cnn(C34CC5CC(CC(CC(=O)O)(C5)C3)C4)c(=O)c2Cl)cc1C	IDE cell inh 32 | IDE inh confirm 25 | HEK293 tox inactive
COC(=O)c1ccccc1NC(=O)CN1C(=O)c2ccccc2C1=O	none (no result: IDE act)
CCCCOc1ccc(C(=O)Nc2cc(C)c(OCC(=O)N3CCOCC3)c(C)c2)cc1	IDE cell inh 38.7 | IDE inh confirm inactive | HEK293 tox 24.9
O=C1CSC(=S)N1CC1CCCO1 (stereo not given)	IDE cell inh 17.9 | IDE inh confirm inactive | HEK293 tox inactive

From PubChem
